Laboratory results from PubChem BioAssay (NCI).
This is part of a sample that, as a whole, favours compounds with a hit. Of some 79,000 tested, about 15% had one in any assay. Active and inactive are the calls of the source. Rule as the data show it: active = growth inhibition above about 70%; inactive = the rest.

Legend:
[1] = NCI Yeast Anticancer Drug Screen. Data for the rad50 strain (AID 155);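 also: 0% = growth of vehicle-only cultures of the same strain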; settings: S. cerevisiae rad50 strain growth inhibition; at 50.0 µM; stronger effect = higher value
Procedure, shortened: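 Vehicle-treated cultures provide the reference for the growth inhibition reported for compound-exposed, repair-deficient yeast.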

[2] = NCI Yeast Anticancer Drug Screen. Data for the mec2-1 strain (AID 157); settings: S. cerevisiae mec2-1 strain, at 50.0 µM, stronger effect = higher value
Procedure, shortened: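 Strain: mec2-1 (DNA repair/cell cycle alteration). Compound exposure, then growth measured; inhibition expressed relative to vehicle.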

[3] = NCI Yeast Anticancer Drug Screen. Data for the sgs1 mgt1 strain (AID 161);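 also: 0% = growth of cultures given vehicle only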; settings: S. cerevisiae sgs1 mgt1 strain, at 50.0 µM, stronger effect = higher value
Procedure, shortened: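 Test agents were incubated with a DNA-repair-mutant yeast strain. Growth was then read and compared against vehicle-treated controls.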

[4] = NCI Yeast Anticancer Drug Screen. Data for the cln2 rad14 strain (AID 165);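 also: 0% = growth equal to vehicle treated cultures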; settings: S. cerevisiae cln2 rad14 strain, at 50.0 µM, stronger effect = higher value
Procedure, shortened: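 Compounds are applied to the cln2 rad14 yeast strain, and growth is then compared with that of vehicle-treated cultures to give inhibition.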

[5] = NCI Yeast Anticancer Drug Screen. Data for the bub3 strain (AID 167); settings: S. cerevisiae bub3 mutant strain, at 50.0 µM, stronger effect = higher value
Procedure, shortened: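 Mutant yeast screening strain plus compound; vehicle-treated cultures serve as the 0% inhibition reference.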

[6] = NCI Yeast Anticancer Drug Screen. Data for the mlh1 rad18 strain (AID 175); settings: S. cerevisiae mlh1 rad18 strain growth inhibition; at 50.0 µM; stronger effect = higher value
Procedure, shortened: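 Read-out is yeast growth inhibition, calculated against vehicle-only controls. The compound was applied to a strain engineered with DNA damage repair alterations.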

Measured: growth inhibition

NC1=NS(=O)(=O)Nc2nc(-c3ccc([N+](=O)[O-])cc3)[nH]c21
inactive: [1] -43% | [2] -45.8% | [3] -53% | [4] -22.4% | [5] -38.2% | [6] -45%

O=C(O)C1=NN(c2cc(Cl)c(S(=O)(=O)O)cc2Cl)C(=O)C1
inactive: [1] -33.2% | [2] -45.1% | [3] -14.1% | [4] 6.1% | [5] -5.85% | [6] -32.9%

CC(=O)Nc1cc2cc(N=CN(C)C)ccc2oc1=O
inactive: [1] -24.9% | [2] -43.4% | [3] -16.4% | [4] -10.8% | [5] -18.1% | [6] -7.4%

NC(=S)c1ccc(N=Cc2ccccn2)cc1
inactive: [1] -0.25% | [2] -0.35% | [3] -1.7% | [4] -12.3% | [5] 3.1% | [6] -8%

Nc1nc2c(ncn2C2OC(COC(=O)c3ccccc3)C(OC(=O)c3ccccc3)C2OC(=O)c2ccccc2)c(=O)[nH]1 (configuration not stated)
inactive: [1] -25.9% | [2] -12.8% | [3] -0.6% | [4] 11.5% | [5] 0.9% | [6] -7.65%

CC(=O)N1C(=O)NC(=O)C1(C)c1cccs1 (configuration not stated)
inactive: [1] 23.2% | [2] -8.9% | [3] 2.9% | [4] -75.1% | [5] 2% | [6] 1.2%

C=CCOCCC(OCC=C)OCC=C
inactive: [1] 1.25% | [2] 7.75% | [3] 4.4% | [4] -23.9% | [5] -1.3% | [6] 8.85%

O=[N+]([O-])c1ccc(Oc2ccccc2-c2ccccc2)c([N+](=O)[O-])c1
inactive: [1] -2% | [2] -3.7% | [3] 11.6% | [4] -73.7% | [5] 8.2% | [6] 14.4%

CCOC1(C)OC2OC(COC(c3ccccc3)(c3ccccc3)c3ccccc3)C(OC(=O)c3ccccc3)C(OC(=O)c3ccccc3)C2O1 (configuration not stated)
inactive: [1] -3.5% | [2] 14% | [3] 4.05% | [4] -9.4% | [5] -5.9% | [6] 29.6%

CSc1nc(NC2OCC(OC(C)=O)C(OC(C)=O)C2OC(C)=O)c2c(n1)OCC2=O (configuration not stated)
inactive: [1] -17% | [2] -21.6% | [3] -21.6% | [4] 6.1% | [5] 13.4% | [6] -10.5%

CSc1ccc(NC(=O)CCc2ccccc2)cc1
inactive: [1] 7.7% | [2] 6.45% | [3] 13.2% | [4] -4% | [5] 41.5% | [6] 24.1%

Cc1ccc(-n2cnc3c(Cl)ncnc32)cc1[N+](=O)[O-]
inactive: [1] -4.05% | [2] 12.3% | [3] 15.1% | [4] -45% | [5] 1.65% | [6] 10.9%

COc1ccc2c3c(ccc2c1)C1CC(=O)CC1CC3 (configuration not stated)
inactive: [1] 30.6% | [2] -11.2% | [3] 54.8% | [4] 12.2% | [5] 61% | [6] 14.7%

C=CCN1C(=O)NC(=O)C1c1ccsc1 (configuration not stated)
inactive: [1] -14.7% | [2] -0.25% | [3] -22.2% | [4] -34.2% | [5] -1.45% | [6] 2.6%

COc1ccc2c(c1OC(C)=O)C1=CC(OC(C)=O)=CCC13CCN(C)C3C2 (configuration not stated)
inactive: [1] 2.75% | [2] -0.15% | [3] -10.8% | [4] -4.7% | [5] -6.4% | [6] -0.15%

CCC(C)[N+](=O)[O-] (configuration not stated)
inactive: [1] 3.6% | [2] -5.1% | [3] -5.55% | [4] -2.15% | [5] 0.75% | [6] 3.1%

Oc1cccc(Oc2cccc(Oc3cccc(O)c3)c2)c1
inactive: [1] -14.4% | [2] -14.2% | [3] -4.3% | [4] -8.65% | [5] 8.35% | [6] -7.85%

CC12CCC(=O)N1[C@@H](c1ccccc1)[C@@H](c1ccccc1)O2 (some centres not stated)
inactive: [1] 25.6% | [2] -12.6% | [3] -0.85% | [4] 15.4% | [5] 3.65% | [6] 5.9%

CC(C)=C1C2C=CC1C(CO)C2CO (configuration not stated)
inactive: [1] 9.8% | [2] -4.4% | [3] -3.95% | [4] -64% | [5] 2.2% | [6] 10.8%

CCCCC(CC)C(C(C)=O)N(C)C (configuration not stated)
inactive: [1] 33.1% | [2] -9.45% | [3] 13.1% | [4] 8.65% | [5] 4.45% | [6] 4.75%

COc1ccccc1CC(C)N1CCCC1c1ccccc1 (configuration not stated)
inactive: [1] -12.1% | [2] -6.8% | [3] -0.9% | [4] -41.6% | [5] 4.65% | [6] 3.4%

CCc1c(NCCO)c(C(=O)NCCO)c2nc3ccccc3n2c1NCCO
inactive: [1] 2.2% | [2] 9.65% | [3] -3.1% | [4] -14.1% | [5] -7.3% | [6] 11.8%

COC(=O)c1cc(C)c(C)c2c1NC(=O)CNC2=O
inactive: [1] -4.1% | [2] -4.2% | [3] 3.95% | [4] 19.8% | [5] -3.7% | [6] 7.95%

CCOCCC(=N)OCC
inactive: [1] 11.2% | [2] -4.7% | [3] 7.9% | [4] 9.45% | [5] 4.2% | [6] 13.6%

O=C1c2ccccc2C(=O)N1/N=[N+](\[O-])N1Cc2ccccc2C1
inactive: [1] 18.4% | [2] 27.9% | [3] 24.1% | [4] -18.2% | [5] 7.65% | [6] 28.2%

O=C(O)CCC1(c2ccccc2)CCCCC1
inactive: [1] 6.1% | [2] 13.9% | [3] 11.6% | [4] 10.2% | [5] 47.7% | [6] -0.9%

CCN(c1ccccc1)S(=O)(=O)c1cc(N)ccc1C
inactive: [1] -23.8% | [2] -10.7% | [3] 2.55% | [4] -2.8% | [5] -0.25% | [6] 4.55%

CC(=O)Nc1ccc2c(c1)Cc1cccc(O)c1-2
inactive: [1] 0.65% | [2] -7.15% | [3] 15.9% | [4] -29.9% | [5] 1.75% | [6] 10.1%

C/C=C(/C)c1cccc(OCc2ccccc2)c1OCc1ccccc1
inactive: [1] -19.1% | [2] 9.35% | [3] -5.65% | [4] -21.6% | [5] -17.3% | [6] -7.05%

Cc1cc(S(=O)(=O)Nc2nnc3c4ccccc4cnn23)c(S)cc1Cl
inactive: [1] -38% | [2] -24.4% | [3] -21% | [4] 2.7% | [5] -15.8% | [6] -31.6%

Clc1ccc2c(c1)nnn1nccc21
inactive: [1] 16.4% | [2] 17.6% | [3] -9.8% | [4] 10.9% | [5] 13.8% | [6] 14.8%

CCOC(=O)C(CO)C1CCCC1 (configuration not stated)
inactive: [1] 10.3% | [2] -2.65% | [3] 7.9% | [4] -5.4% | [5] 5.05% | [6] 2.75%

CC(=O)NC(NC(C)=O)c1ccccc1
inactive: [1] -16.6% | [2] -8.5% | [3] -5.45% | [4] -8.55% | [5] -26.4% | [6] -20.5%

O=C(NNC(=O)OCc1ccccc1)OCc1ccccc1
inactive: [1] 23.9% | [2] -2.75% | [3] 1.3% | [4] -34.2% | [5] 11.5% | [6] 18.1%

CCc1c2ccccc2cc2ccccc12
inactive: [1] -1% | [2] 1.85% | [3] -16.6% | [4] 9.75% | [5] 1.8% | [6] -5.95%

COC(=O)CC1C2C=CN(C(=O)OC)N(C(=O)OC)C21 (configuration not stated)
inactive: [1] -3.3% | [2] 4.25% | [3] 6.35% | [4] 10.8% | [5] 5.7% | [6] 3.9%

Cc1ccc(S(=O)(=O)N/N=C2/CC3CCC4CC2CC34)cc1 (configuration not stated)
inactive: [1] -51% | [2] -0.6% | [3] -35.2% | [4] -25% | [5] 12.9% | [6] -10.1%

Nc1[nH]c(=S)nc2snnc12
inactive: [1] 3% | [2] -6.6% | [3] 9.4% | [4] 11.2% | [5] 3.1% | [6] 14.8%

CCOC(=O)C1=C(C)NC(=O)NC1c1ccc(OC)cc1OC (configuration not stated)
inactive: [1] -2.15% | [2] -25.6% | [3] -11.7% | [4] 18.6% | [5] -18% | [6] -6.5%

O=C(O)CCCCCNCC(CNCCCCCC(=O)O)(C(=O)O)C(=O)O
inactive: [1] 7.7% | [2] -2.8% | [3] -2.7% | [4] -8.5% | [5] -1.05% | [6] 5.2%

CC(=O)Nc1c(C(N)=O)cnn1-c1ccccc1
inactive: [1] 17.9% | [2] 26.6% | [3] 17.7% | [4] -0.2% | [5] 24.5% | [6] 36.9%

O=C1c2ccccc2-c2c1cccc2[N+](=O)[O-]
inactive: [1] 48% | [2] 23.9% | [3] 9.55% | [4] -62.5% | [5] -18.3% | [6] 42.5%
